Drawing on PubChem BioAssay (Tox21), this text covers Potency and outcome for 15 compounds.

A short description of test [1]: qHTS assay to identify small molecule antagonists of the glucocorticoid receptor (GR) signaling pathway - cell viability counter screen (AID 720693). Note: nearly all actives have a fitted effect of over 55% in size. Background: qHTS replaces the single test concentration by a dilution series.
A short description of test [2]: qHTS assay to identify small molecule antagonists of the androgen receptor (AR) signaling pathway - cell viability counter screen (AID 743033; note: nearly all actives have a fitted effect of over 45% in size).
Test [3] can be described thus: qHTS assay to identify small molecule antagonists of the androgen receptor (AR) signaling pathway using the MDA cell line - cell viability counter screen (AID 743041; note: nearly all actives have a fitted effect of over 45% in size). The essentials: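 R1881-driven MDA-kb2 AR-luc cells, 3,000/well, were dosed with library compounds for 16 h; cell health came from CellTiter-Fluor fluorescence in the reporter wells.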
Test [4] is described as follows: qHTS assay to identify small molecule antagonists of the thyroid receptor (TR) signaling pathway - cell viability counter screen (AID 743064). Note: nearly all actives have a fitted effect of over 50% in size. Note: potency is the fitted concentration of half-maximal effect. An outline of the steps: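 In rat pituitary GH3.TRE-Luc reporter cells co-exposed to compound and 1 nM T3 for 23.5 h, cytotoxicity was assessed with CellTiter-Fluor in the same wells, read by fluorescence.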
Test [5] can be described thus: qHTS assay to identify small molecule antagonists of the thyroid receptor (TR) signaling pathway (AID 743065). Note: series mostly up to about 70 µM; nearly all actives have a fitted effect of over 55% in size. The essentials:
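Antagonism measured as loss of luciferase signal in GH3 cells stably carrying a TRE-luciferase reporter, co-treated with compound and T3 (1 nM final) for 23.5 h at 37 C. Viability was read in the same well by CellTiter-Fluor.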

The test system of test [6] is thyroid hormone receptor (rat, GH3 cells). Nature of the test: qHTS assay to identify small molecule agonists of the thyroid receptor (TR) signaling pathway (AID 743066; calls by dose curve).
The nature of test [7]: qHTS assay to identify small molecule antagonists of the estrogen receptor alpha (ER-alpha) signaling pathway - cell viability counter screen (AID 743074; calls by dose curve;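 note: HEK293 cells carrying ER-alpha-UAS-bla reporter stimulated with 17beta-estradiol; nearly all actives have a fitted effect of over 45% in size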).
Test [8] in a line: qHTS assay to identify small molecule antagonists of the estrogen receptor alpha (ER-alpha) signaling pathway using the BG1 cell line - cell viability counter screen (AID 743081).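 Note: compound given together with 17beta-estradiol as the ER stimulus; nearly all actives have a fitted effect of over 45% in size.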 Note: potency is the fitted concentration of half-maximal effect.
For another test, the target named is Aromatase (Homo sapiens) (UniProt P11511). Nature of the test: qHTS assay to identify aromatase inhibitors (AID 743083). Note: nearly all actives have a fitted effect of over 55% in size. Note: potency is the fitted concentration of half-maximal effect.
Test [9] can be described thus: qHTS assay for identifying genotoxic compounds that show differential cytotoxicity against isogenic chicken DT40 cell lines with known DNA damage response pathways - wild type cell line (AID 743012). Note: nearly all actives have a fitted effect of over 60% in size. Note: potency is the fitted concentration of half-maximal effect. The essentials: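 First, wild type DT40 cells were plated at 300 per well and equilibrated about 0.5 h at 37 C/5% CO2. Next, compounds in DMSO were added and exposure lasted 40 h. Finally, CellTiter-Glo was added for 30 min at room temperature and luminescence recorded.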

In test [10] the target is Estrogen receptor (Homo sapiens) (UniProt P03372). Nature of the test: qHTS assay to identify small molecule antagonists of the estrogen receptor alpha (ER-alpha) signaling pathway (AID 743069; active = well fitted curve in the direction sought with a large enough effect in the signal ratio in the repeat runs, not every such curve was filed as active; inconclusive = weak or mixed curves, or effect the other way; inactive = no such curve, though single readings can be large or run the other way; the % refers to the signal ratio). The essentials: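 Compound effects are measured against 17beta-estradiol stimulation in HEK293 cells with a UAS-controlled beta-lactamase reporter for ER-alpha. Exposure lasts 18 hr at 37C; LiveBLAzer B/G FRET substrate follows for 2 hr at room temperature.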

The target is the same in test [11]. Nature of the test: qHTS assay to identify small molecule agonists of the estrogen receptor alpha (ER-alpha) signaling pathway (AID 743075; calls by dose curve; note: potency is the fitted concentration of half-maximal effect).
The target is the same in test [12]. Nature of the test: qHTS assay to identify small molecule agonists of the estrogen receptor alpha (ER-alpha) signaling pathway using the BG1 cell line (AID 743079). Note: nearly all actives have a fitted effect of over 20% in size. Note: potency is the fitted concentration of half-maximal effect.
A short description of test [13]: qHTS assay for identifying genotoxic compounds that show differential cytotoxicity against isogenic chicken DT40 cell lines with known DNA damage response pathways - Rev3 mutant cell line (AID 743014). Note: nearly all actives have a fitted effect of over 55% in size. Note: potency is the fitted concentration of half-maximal effect.
Test [14] is described as follows: qHTS assay for identifying genotoxic compounds that show differential cytotoxicity against isogenic chicken DT40 cell lines with known DNA damage response pathways - Rad54/Ku70 mutant cell line (AID 743015). Note: nearly all actives have a fitted effect of over 60% in size. Note: potency is the fitted concentration of half-maximal effect.
Test [15] is described as follows: qHTS assay to identify small molecule antagonists of the estrogen receptor alpha (ER-alpha) signaling pathway using the BG1 cell line (AID 743080; calls by dose curve;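 note: BG1 cells stimulated with 17beta-estradiol alongside compound; nearly all actives have a fitted effect of over 25% in size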; note: potency is the fitted concentration of half-maximal effect). The essentials: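 Seeding, 24 h rest, compound transfer from DMSO, 17beta-estradiol addition, 21.5 h incubation, CellTiter-Fluor (30 min, 37 C), then ONE-Glo (30 min, room temperature): this sequence was run on BG1-Luc-4E2 reporter cells.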

Values joined by “and” are separate entries in the source; they are usually repeats but may differ in a detail not shown here. Identical values can stand only once. More than one record can exist for a structure, and the calls need not agree. Active and inactive are the calls of the source. Unless noted, calls come from the whole dose curve; as a rule, active = well fitted curve in the direction sought with a large enough effect in the repeat runs; inconclusive = weak or mixed curves; inactive = no such curve, though single readings can be large; an effect the other way counts as inactive or inconclusive.

Aromatase (Homo sapiens), sequence (P11511 whole entry, looked up): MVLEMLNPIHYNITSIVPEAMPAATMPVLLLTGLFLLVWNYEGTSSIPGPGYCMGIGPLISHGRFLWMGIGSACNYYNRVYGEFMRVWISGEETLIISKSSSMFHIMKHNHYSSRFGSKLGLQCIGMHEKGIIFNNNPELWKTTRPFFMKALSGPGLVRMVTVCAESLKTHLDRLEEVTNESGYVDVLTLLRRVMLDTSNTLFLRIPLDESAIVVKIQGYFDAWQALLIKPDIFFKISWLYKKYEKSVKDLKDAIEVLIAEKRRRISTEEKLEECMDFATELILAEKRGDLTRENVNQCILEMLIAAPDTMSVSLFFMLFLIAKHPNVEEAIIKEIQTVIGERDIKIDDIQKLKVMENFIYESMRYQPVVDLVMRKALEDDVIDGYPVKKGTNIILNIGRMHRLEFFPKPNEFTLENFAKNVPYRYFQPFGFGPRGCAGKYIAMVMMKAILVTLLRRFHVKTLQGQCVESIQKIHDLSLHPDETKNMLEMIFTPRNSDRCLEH
Estrogen receptor (Homo sapiens), sequence (P03372 whole entry, looked up): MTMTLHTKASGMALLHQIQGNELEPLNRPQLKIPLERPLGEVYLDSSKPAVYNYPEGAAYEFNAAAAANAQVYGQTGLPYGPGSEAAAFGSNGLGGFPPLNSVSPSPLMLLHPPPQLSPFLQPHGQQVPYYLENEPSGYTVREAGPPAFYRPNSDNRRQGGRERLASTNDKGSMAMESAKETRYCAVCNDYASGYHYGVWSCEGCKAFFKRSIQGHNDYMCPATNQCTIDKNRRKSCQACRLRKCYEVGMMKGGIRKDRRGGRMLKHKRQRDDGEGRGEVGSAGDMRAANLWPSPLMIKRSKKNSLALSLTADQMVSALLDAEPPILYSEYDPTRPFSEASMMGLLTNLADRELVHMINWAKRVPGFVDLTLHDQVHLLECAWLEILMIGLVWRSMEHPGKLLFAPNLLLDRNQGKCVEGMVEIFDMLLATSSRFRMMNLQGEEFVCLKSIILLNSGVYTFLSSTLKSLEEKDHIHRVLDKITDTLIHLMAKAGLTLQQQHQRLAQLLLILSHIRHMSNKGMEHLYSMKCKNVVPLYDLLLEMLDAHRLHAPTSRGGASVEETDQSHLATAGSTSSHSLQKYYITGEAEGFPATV

Take `NC(=O)NNc1ccccc1`: the Potency entry in test [1], in test [2], in [3], in test [4], in [5] and in [7] was “inactive” throughout. In addition, the Potency entry (in [8]; with Aromatase (Homo sapiens)) was “inactive” each time. The result in [6] was inactive.
On to `O=S(=O)(Oc1ccc(Cl)cc1Cl)c1ccccc1`, for which the Potency result in [1], in test [9], in [2], in test [3], in test [4] and in test [5] was “inactive” in each case. The Potency result (in [10]; in test [7]; in test [8]; in the test with Aromatase (Homo sapiens)) was “inactive” throughout. Further, the call in test [6] was inactive. In addition, the Potency in test [11] was 7.9 µM [activator] (active) and 55 µM [activator] (active); in test [12] it was 19.7 µM (active) and 30.6 µM (active).
As for `CC(C)n1c(/C=C/[C@@H](O)C[C@@H](O)CC(=O)O)c(-c2ccc(F)cc2)c2ccccc21`, the Potency result in test [1], in test [3], in test [4], in test [7] and in test [8] was “inactive” in each case. The Potency in test [9] is 1.06 µM (active) and 6.11 µM (active); in [13], 9.4 nM (active) and 3.06 µM (active). In addition, in test [6], the call was inactive.
As to `C[C@@H](O)[C@H]1C(=O)N2C(C(=O)O)=C(S[C@@H]3CN[C@H](C(=O)N(C)C)C3)[C@H](C)[C@H]12`, the Potency result in [1], in test [9], in [14], in test [2], in test [3] and in test [4] was “inactive” in each case. Further, the Potency entry (in test [5]; in test [7]; in test [8]; with Aromatase (Homo sapiens)) was “inactive” throughout. Also, the compound was called inactive in [6].
Regarding `COC(=O)c1ccc(C(=O)OC)cc1`, the Potency entry in [1], in [9], in test [13], in [2], in [3] and in test [4] was “inactive” each time. Besides, the Potency entry in test [10], in test [7], in test [11], in test [12], in test [15] and in [8] was “inactive” in each case. In addition, the Potency entry with Aromatase (Homo sapiens) was “inactive”. Besides, in [6], the result was inactive.
`CN(C)c1cccc(O)c1`: the Potency result in test [1], in test [13], in test [14], in test [2], in [3] and in test [4] was “inactive” throughout. Moreover, the Potency result (in test [5]; in test [7]; in [8]; with Aromatase (Homo sapiens)) was “inactive” in each case. Further, the call in test [6] was inactive.
Consider `NCCc1ccc(O)c(O)c1`, for which the Potency result (in [1]; in [2]; in test [10]; in test [7]; in test [11]; with Aromatase (Homo sapiens)) was “inactive” throughout. The Potency in test [9] was 54.6 µM (active); in test [13], 15.4 µM (active); in [4], 27.4 µM (active); in [8] it was “inactive and 54.6 µM (active)”. The compound was called inactive in test [6].
For `CC(=O)[C@@]1(O)CC[C@H]2[C@@H]3CCC4=CC(=O)CC[C@]4(C)[C@H]3CC[C@@]21C`, the Potency result in test [1], in [2], in test [3], in test [4], in test [7] and in test [8] was “inactive” each time. Besides, the Potency entry in test [13] is “inactive and 17.2 µM (active)”; in test [14], 24.3 µM (active).
In the case of `CC1=C(/C=C/C(C)=C/C=C/C(C)=C/CO)C(C)(C)CCC1`, the Potency entry in test [1], in test [2], in test [3], in test [4], in test [10] and in test [7] was “inactive” throughout. Moreover, the Potency entry in test [8] was “inactive”. For the same compound, the Potency was 28.8 µM (active) in test [9]; 55.1 µM (active) and 36.2 µM (active) in test [13]; 8.49 µM [inconclusive] (active) and inactive in test [11]; 944 nM (active) and inactive in [12]; 15 µM (active) and 7.79 µM (active) and inactive in test [15]; “inactive and 28.8 µM (active)” with Aromatase (Homo sapiens). The compound was classed as inactive in [6].
As for `OCC#CCO`, the Potency entry (in test [1]; in test [2]; in test [3]; in [4]; in test [8]; with Aromatase (Homo sapiens)) was “inactive” each time. Besides, the Potency result is “inactive and 54.5 µM (active)” in test [9]; “inactive and 54.5 µM (active)” in test [13]. Besides, the result in test [6] was inactive.
For `O=C(c1ccc(O)cc1)c1ccc(O)cc1O`, the Potency result in test [1], in test [9], in [13], in [2], in test [3] and in test [4] was “inactive” each time. Further, the Potency result (in test [7]; in [15]; in test [8]; in the test with Aromatase (Homo sapiens)) was “inactive” in each case. The result in test [6] was inactive. Moreover, the Potency in [11] was 11.1 µM [inconclusive] (active) and 21.9 µM [inconclusive] (active); in test [12] it was 5.5 µM (active) and 9.69 µM (active).
Regarding `CC(=O)CCc1ccccc1`, the Potency result in test [1], in [9], in [13], in test [2], in [3] and in test [4] was “inactive” in each case. The Potency entry (in [5]; in test [7]; in [8]; with Aromatase (Homo sapiens)) was “inactive” each time. Moreover, the call in [6] was inactive.
With `C=C(C)C(=O)OCC(CC)(COC(=O)C(=C)C)COC(=O)C(=C)C`, the Potency entry in test [1], in test [9], in test [2], in [3], in test [4] and in test [5] was “inactive” throughout. Further, the Potency result (in test [8]; with Aromatase (Homo sapiens)) was “inactive” each time. For the same compound, the call in [6] was inactive.
For the compound `CC1CC(OC(=O)c2ccccc2O)CC(C)(C)C1` (centres undefined), the Potency entry in test [1], in test [9], in [13], in test [2], in [3] and in [7] was “inactive” each time. The Potency result (in [8]; with Aromatase (Homo sapiens)) was “inactive” throughout. Further, the call in test [6] was inactive.
With `O=C(Cl)c1c(Cl)c(Cl)c(C(=O)Cl)c(Cl)c1Cl`, the Potency result in test [1], in [9], in test [13], in [2], in test [3] and in test [4] was “inactive” throughout. For the same compound, the Potency result in test [10], in test [7], in [11], in test [12], in test [15] and in test [8] was “inactive” each time. Besides, the Potency entry in the test with Aromatase (Homo sapiens) is “inactive”. Besides, the compound was called inactive in [6].
